A selection: hits, their analogues and other compounds. The true share with any hit is near 7.4%.
NPC1 promoter act: activators of NPC1 promoter. Huh7 NPC1 promoter luciferase reporter, 24 h. Potency, µM (top dose mostly 9.22 µM), for inactives: at the top dose activation, usual class: activators. actives 2.4% (n = 320,000). AID 485313; further: % of control where 0% means no effect; nearly all actives have a fitted effect of over 60% in size
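Stably transfected Huh7 (NPC1 promoter→luciferase), 1500 cells/well in Opti-MEM + 10% FBS, 2 h settle, then compound 24 h at 37 °C. Luminescence after 10 min with Amplite reagent.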
Rab9 promoter act: Rab9 promoter activation. Huh7 Rab9 promoter-luciferase reporter, luminescence, 24 h. Potency, µM (series often up to 9.22 µM), for the others: top-dose activation, negative = inhibition, most hits filed as activators. actives 2.8% (n = 320,000). AID 485297; further: % of control where 0% means no effect; nearly all actives have a fitted effect of over 60% in size
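Cells were plated at 1500 per well in reduced-serum medium with 10% FBS and left 2 h. Compound in DMSO was then added for 24 h at 37 °C. Reporter signal was read by luminescence after 10 min with luciferase detection reagent.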
ELG1 genotoxic: inducers of genotoxicity in HEK293T ELG1-luciferase cells | HEK293T ELG1-luciferase reporter, luminescence, 16 h | Potency, µM (titrated, usually from 46 µM), without a hit: top-dose activity change, positive = activation, usual class: activators | actives 1.3% (n = 330,000); further: % of control where 0% means no effect; nearly all actives have a fitted effect of over 60% in size
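HEK293T cells expressing luciferase-tagged ELG1 were treated with compound or DMSO for 16 hr at 37°C. Luciferase activity was then read after 30 min with ONE-Glo at room temperature; rising signal flags genetic stress.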
FLuc counter: firefly luciferase modulation, counter-screen for miR-21 project; Potency, µM (top dose mostly 57.5 µM), for inactives: at the top dose activity change, negative = inhibition, most hits filed as inhibitors; P08659; purified FLuc, Km substrates, luminescence inhibition; actives 6.9% (n = 360,000);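 further: plate controls were vehicle for no effect and reference inhibitor for full effect; nearly all actives have a fitted effect of over 55% in size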
Target sequence (P08659 whole entry, looked up): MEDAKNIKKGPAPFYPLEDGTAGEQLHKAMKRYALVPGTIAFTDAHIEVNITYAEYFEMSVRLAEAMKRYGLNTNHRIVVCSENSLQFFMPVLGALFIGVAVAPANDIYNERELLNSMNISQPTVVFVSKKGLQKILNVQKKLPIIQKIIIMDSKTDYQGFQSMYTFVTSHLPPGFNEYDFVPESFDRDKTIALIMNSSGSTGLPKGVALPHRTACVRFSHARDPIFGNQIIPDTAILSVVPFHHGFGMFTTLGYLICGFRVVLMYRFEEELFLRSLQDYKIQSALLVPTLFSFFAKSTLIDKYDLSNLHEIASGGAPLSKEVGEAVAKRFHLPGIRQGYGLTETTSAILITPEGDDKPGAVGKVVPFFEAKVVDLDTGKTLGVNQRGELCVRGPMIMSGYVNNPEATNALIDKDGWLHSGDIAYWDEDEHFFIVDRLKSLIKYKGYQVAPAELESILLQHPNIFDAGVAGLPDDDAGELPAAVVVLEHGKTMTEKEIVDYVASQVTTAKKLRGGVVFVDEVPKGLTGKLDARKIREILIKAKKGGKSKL
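Purified P. pyralis luciferase, 10 nM final, with Km-level 10 uM D-luciferin and 10 uM ATP in 50 mM Tris acetate pH 7.5, 10 mM Mg acetate, 0.01% Tween-20, 0.05% BSA; 6-point qHTS titration about 60 µM downward; luminescence read.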
SMN2 splice up: increases expression of the SMN2 splice variant; HEK293 SMN2-luciferase splicing reporter, luminescence, 30-36 h; actives 2.8% (n = 210,000); Potency, µM (doses to about 46.1 µM), without a hit: at the highest dose activity change, positive = activation, actives largely listed as activators; AID 1458; further: % of control where 0% means no effect; nearly all actives have a fitted effect of over 55% in size
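qHTS luciferase splicing reporter: luminescence rises when SMN2 exon 7 is included in transfected HEK293 cells. Compound exposure lasted 30-36 h at 37C, with 4.5 mM final sodium butyrate as control, followed by a ONE-Glo read.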
Numbers without * were called inactive; ? = inconclusive; nt = not tested or not shown; [ ] = dose if it differs, or a comment. The call rests on the fitted dose curve; in most records, active means well fitted curve in the direction sought with a large enough effect; inconclusive means small, poorly fitted or top-dose-only effect, or another doubt; inactive means no such curve, though single readings can be large; an effect the other way counts as inactive or inconclusive. Potency means the concentration at half of the fitted maximal effect.

SMILES	NPC1 promoter act	Rab9 promoter act	ELG1 genotoxic	FLuc counter	SMN2 splice up
O=C(NC1CCCCCC1)C(=S)NCCc1ccccc1	10%	26%	8%	?	23%
O=c1[nH]c(-c2ccccc2)nnc1-c1ccccc1	?	?	?	17µM*	nt
C1CNCCNCCCNCCNC1	1%	1%	2%	4%	-44%
c1ccc(-c2nc3c(ccc4ccccc43)[nH]2)nc1	2.8µM*	?	18%	3.8µM*	14µM*
COc1ccccc1NC(=O)COC(=O)/C=C/c1ccc2c(c1)OCO2	11%	12%	?	11µM*	-1%
COc1ccc(C)cc1NC(=O)CNC(=O)[C@@H]1Cc2ccccc2CN1	1%	-3%	0%	0%	nt
Cc1noc(NS(=O)(=O)c2ccc(NC(=O)c3cc(-c4ccccc4Cl)nc4ccccc34)cc2)c1C	-1%	-2%	2%	-29%	6%
Cc1ccc(-c2nc3ccccc3s2)cc1NC(=O)c1ccc2c(c1)OCO2	11%	-3%	-1%	4.8µM*	-4%
CCn1c(-c2ccccn2)nc2cc(S(=O)(=O)N(C)C)ccc21	18%	27%	8%	21µM*	nt
COc1ccc2c(C)c(CCC(=O)NCc3ccc(Cl)cc3)c(=O)oc2c1C	nt	nt	nt	-4%	8%
O=C(/C=C/c1cccc([N+](=O)[O-])c1)Nc1cc(C(=O)O)cc(C(=O)O)c1	-9%	2%	-9%	-18%	-45%
NS(=O)(=O)c1cccc(NC(=O)c2cc(=O)c3ccccc3o2)c1	-1%	-1%	-1%	-9%	nt
C/C(=N/NC(=O)c1cccc(N2CCCC2=O)c1)c1ccncc1	?	3.2µM*	?	15µM*	nt
Cc1ccc(NC(=O)C(Cc2ccccc2)NS(=O)(=O)c2ccc3c(c2)c(=O)n(C)c(=O)n3C)cc1 (stereo not drawn)	nt	nt	nt	-6%	3%
Cc1ccc(C)c(OCc2nc3ccccc3[nH]2)c1	?	?	16%	15µM*	?
Cc1cccc(NC(=O)c2sc3nc(N4CCOCC4)c4c(c3c2N)CC(C)(C)OC4)c1	nt	nt	nt	-1%	8%
O=C(N/N=C/c1ccc2c(c1)OCO2)c1sc2cc(Cl)ccc2c1Cl	0%	-5%	6%	?	5%
COC(=O)CSc1nnc(-c2sc3ccccc3c2Cl)o1	-6%	4%	-2%	5.4µM*	-10%
N/C(=N\OC(=O)CCCc1ccccc1)c1ccc(Br)cc1	-4%	-9%	15%	5%	nt
Fc1ccc(C2=CC(c3cccs3)n3nnnc3N2)cc1 (stereo not drawn)	-2%	8%	5%	-1%	nt
O=C1NC2(CCCCCC2)C(=O)N1Cc1ccccc1Br	-1%	3%	-2%	3%	nt
CC1(C)CC(=O)C/C(=N\NC(=O)CCc2ccc(S(=O)(=O)N3CCOCC3)cc2)C1	1%	-1%	0%	0%	8%
CN(C)C(=O)COC(=O)/C=C/c1cn(-c2ccccc2)nc1-c1cccs1	-3%	0%	-5%	19µM*	7%
CCOc1ccc2nc(N3CCCC(C(=O)NCCc4ccc(C)cc4)C3)sc2c1 (stereo not drawn)	nt	nt	nt	-18%	13%
Cc1c(C(=O)NCc2ccoc2)oc2ccc3c(c12)C(=O)CC(C)(C)O3	?	?	?	8.5µM*	16µM*
SMILES	NPC1 promoter act	Rab9 promoter act	ELG1 genotoxic	FLuc counter	SMN2 splice up
CCOc1nc(C)ccc1-c1noc(-c2ccccc2OC)n1	9%	7%	2%	24µM*	-8%
Cc1cc(C(=O)Nc2ccc(N3CCOCC3)c(Cl)c2)c(C)o1	?	2.8µM*	?	6.7µM*	nt
O=C(Cn1c(CSc2ccccc2)nc2ccccc21)Nc1ccccc1	-3%	-2%	-6%	-19%	1%
CCOC(=O)CNC(=O)N1CCc2ccc(NC(=O)c3ccccc3Cl)cc2C1	-4%	2%	2%	?	nt
CN(CC(=O)Nc1ccc(N2CCOCC2)cc1)C(=O)CSc1ccc(F)cc1	-1%	3%	2%	-4%	nt
COc1ccc2c(c1)OC/C(=C/c1ccc(O)c(O)c1)C2=O	nt	nt	nt	nt	3%
Cc1cc(C)cc(NC(=O)CSc2nccn2Cc2ccco2)c1	-5%	1%	5%	?	nt
Cc1ccc(N(Cc2ccccc2)C(=O)c2cccc(F)c2)cc1	-1%	-7%	18%	13µM*	nt
CCc1nnc(NC(=O)CC(=O)Nc2ccccc2C(=O)O)s1	18%	?	1%	15µM*	-11%
